Data from PubChem BioAssay (NCI).
This is part of a sample that, as a whole, favours compounds with a hit. Of some 83,000 tested, about 20% had one in any assay.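 Assay: single dose, 48 h. Readout: percent growth (0 = no net growth; negative = cell death). Active: <10.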 A number with no mark means an inactive call. Active and inactive are the calls of the source.

Assays:
Assay in all cases: NCI-60 one-dose screen, 48 h (100 = growth as untreated, 0 = no growth, -100 = all killed)
DU-145 prostate = conditions: 10 µM unless noted
MALME-3M melanoma = conditions: 10 µM unless noted
RXF 393 renal = conditions: 10 µM unless noted
SF-295 CNS = conditions: 10 µM unless noted
UACC-257 melanoma = conditions: 10 µM unless noted
SNB-19 CNS = conditions: 10 µM unless noted
SK-MEL-5 melanoma = conditions: 10 µM unless noted
LOX IMVI melanoma = conditions: 10 µM unless noted
SK-MEL-2 melanoma = conditions: 10 µM unless noted
ACHN renal = conditions: 10 µM unless noted
CCRF-CEM leukemia = conditions: 10 µM unless noted
OVCAR-8 ovarian = conditions: 10 µM unless noted
IGROV1 ovarian = conditions: 10 µM
OVCAR-3 ovarian = conditions: 10 µM unless noted
NCI/ADR-RES ovarian = conditions: 10 µM unless noted
T-47D breast = conditions: 10 µM unless noted
HCC-2998 colon = conditions: 10 µM unless noted
K-562 leukemia = conditions: 10 µM unless noted
HL-60(TB) leukemia = conditions: 10 µM unless noted
MOLT-4 leukemia = conditions: 10 µM

SMILES: S=P(Nc1ccccc1)(Nc1ccccc1)c1ccccc1
- growth (DU-145 prostate): 122%
- growth (MALME-3M melanoma): 142%
- growth (RXF 393 renal): 98.5%
- growth (SF-295 CNS): 102%
- growth (UACC-257 melanoma): 102%
- growth (SNB-19 CNS): 85.3%
- growth (SK-MEL-5 melanoma): 92.1%
- growth (LOX IMVI melanoma): 89.1%
- growth (SK-MEL-2 melanoma): 105%
- growth (ACHN renal): 102%
- growth (CCRF-CEM leukemia): 95.3%
- growth (OVCAR-8 ovarian): 111%
- growth (IGROV1 ovarian): 101%
- growth (OVCAR-3 ovarian): 103%
- growth (NCI/ADR-RES ovarian): 88.3%
- growth (T-47D breast): 87.5%
- growth (HCC-2998 colon): 93.6%

SMILES: O=[N+]([O-])c1cccc([As]=[As]c2cccc([N+](=O)[O-])c2)c1 (centres undefined)
- growth (DU-145 prostate): -100% (active)
- growth (K-562 leukemia): -21.7% (active)
- growth (MALME-3M melanoma): -89.1% (active)
- growth (RXF 393 renal): -96.1% (active)
- growth (UACC-257 melanoma): -94.4% (active)
- growth (SNB-19 CNS): -98.6% (active)
- growth (SK-MEL-5 melanoma): -100% (active)
- growth (LOX IMVI melanoma): -55.4% (active)
- growth (SK-MEL-2 melanoma): -91.4% (active)
- growth (ACHN renal): -100% (active)
- growth (HL-60(TB) leukemia): -57% (active)
- growth (MOLT-4 leukemia): -37.4% (active)
- growth (OVCAR-8 ovarian): -70% (active)
- growth (IGROV1 ovarian): -57.8% (active)
- growth (OVCAR-3 ovarian): -96.1% (active)
- growth (NCI/ADR-RES ovarian): -1.16% (active)
- growth (T-47D breast): -58.3% (active)
- growth (HCC-2998 colon): -90.6% (active)

SMILES: CCOCC1(CCc2ccccc2)C(=O)NC(=S)NC1=O
- growth (DU-145 prostate): 109%
- growth (K-562 leukemia): 105%
- growth (MALME-3M melanoma): 138%
- growth (RXF 393 renal): 117%
- growth (SF-295 CNS): 111%
- growth (UACC-257 melanoma): 94.5%
- growth (SNB-19 CNS): 105%
- growth (SK-MEL-5 melanoma): 111%
- growth (LOX IMVI melanoma): 94.9%
- growth (SK-MEL-2 melanoma): 103%
- growth (ACHN renal): 108%
- growth (HL-60(TB) leukemia): 99.4%
- growth (CCRF-CEM leukemia): 100%
- growth (MOLT-4 leukemia): 91.8%
- growth (IGROV1 ovarian): 107%
- growth (OVCAR-3 ovarian): 117%
- growth (NCI/ADR-RES ovarian): 105%
- growth (T-47D breast): 99.3%

SMILES: Nc1ccc([N+](=O)[O-])c2c1Oc1ccccc1O2
- growth (DU-145 prostate): 93.1%
- growth (K-562 leukemia): 113%
- growth (MALME-3M melanoma): 121%
- growth (RXF 393 renal): 49.5%
- growth (SF-295 CNS): 85.1%
- growth (UACC-257 melanoma): 101%
- growth (SNB-19 CNS): 80.8%
- growth (SK-MEL-5 melanoma): 96.7%
- growth (LOX IMVI melanoma): 103%
- growth (SK-MEL-2 melanoma): 102%
- growth (ACHN renal): 108%
- growth (HL-60(TB) leukemia): -17.4% (active)
- growth (CCRF-CEM leukemia): 91.2%
- growth (MOLT-4 leukemia): 79.7%
- growth (OVCAR-8 ovarian): 92.9%
- growth (IGROV1 ovarian): 28%
- growth (OVCAR-3 ovarian): 88.3%
- growth (NCI/ADR-RES ovarian): 99.4%
- growth (T-47D breast): 72.7%
- growth (HCC-2998 colon): 108%

SMILES: Nc1ncnc2c1c(C(=O)NO)cn2C1OC(CO)C(O)C1O (centres undefined)
- growth (DU-145 prostate): -32.1% (active)
- growth (K-562 leukemia): -3.31% (active)
- growth (MALME-3M melanoma): -41.1% (active)
- growth (RXF 393 renal): -26.9% (active)
- growth (SF-295 CNS): -47.6% (active)
- growth (UACC-257 melanoma): -48% (active)
- growth (SK-MEL-5 melanoma): -93% (active)
- growth (LOX IMVI melanoma): -5.18% (active)
- growth (SK-MEL-2 melanoma): -18.7% (active)
- growth (ACHN renal): -15.4% (active)
- growth (HL-60(TB) leukemia): -43% (active)
- growth (CCRF-CEM leukemia): -17.6% (active)
- growth (MOLT-4 leukemia): -32.9% (active)
- growth (OVCAR-8 ovarian): -20.2% (active)
- growth (IGROV1 ovarian): -71.1% (active)
- growth (OVCAR-3 ovarian): -49.3% (active)
- growth (NCI/ADR-RES ovarian): 2.24% (active)
- growth (T-47D breast): -11.1% (active)
- growth (HCC-2998 colon): -38.7% (active)

SMILES: ClCCN(CCCl)c1ccc(/C=C\c2ccnc3ccccc23)cc1
- growth (DU-145 prostate): 90.6%
- growth (K-562 leukemia): 60.9%
- growth (MALME-3M melanoma): 74.4%
- growth (RXF 393 renal): 99%
- growth (SF-295 CNS): 69.4%
- growth (UACC-257 melanoma): 47.1%
- growth (SNB-19 CNS): 88.8%
- growth (SK-MEL-5 melanoma): 71.2%
- growth (LOX IMVI melanoma): 80.3%
- growth (ACHN renal): 76%
- growth (HL-60(TB) leukemia): 46.8%
- growth (CCRF-CEM leukemia): 71%
- growth (MOLT-4 leukemia): 69.8%
- growth (OVCAR-8 ovarian): 79.8%
- growth (IGROV1 ovarian): 81.6%
- growth (OVCAR-3 ovarian): 84%
- growth (NCI/ADR-RES ovarian): 80.4%
- growth (T-47D breast): 63.1%
- growth (HCC-2998 colon): 91.6%

SMILES: CCOc1cc(/C=N\Nc2nnc(C)n2N)c(C)cc1N(CCCl)CCCl
- growth (DU-145 prostate): 27.8%
- growth (K-562 leukemia): 7.77% (active)
- growth (RXF 393 renal): 29.7%
- growth (SF-295 CNS): -26.6% (active)
- growth (UACC-257 melanoma): -5.96% (active)
- growth (SNB-19 CNS): 14.2%
- growth (SK-MEL-5 melanoma): -47.3% (active)
- growth (LOX IMVI melanoma): 1.98% (active)
- growth (SK-MEL-2 melanoma): 17.2%
- growth (ACHN renal): 21.6%
- growth (HL-60(TB) leukemia): -48.9% (active)
- growth (CCRF-CEM leukemia): 4.43% (active)
- growth (MOLT-4 leukemia): -9.42% (active)
- growth (OVCAR-8 ovarian): 19.5%
- growth (IGROV1 ovarian): 12.3%
- growth (OVCAR-3 ovarian): 4.15% (active)
- growth (NCI/ADR-RES ovarian): 10.7%
- growth (T-47D breast): 12.6%
- growth (HCC-2998 colon): 3.97% (active)

SMILES: [Cl][Hg][n]1cnc2c(Cl)c(Cl)c(Cl)cc21
- growth (DU-145 prostate): 100%
- growth (K-562 leukemia): 96.5%
- growth (MALME-3M melanoma): 97.6%
- growth (RXF 393 renal): 140%
- growth (SF-295 CNS): 96.1%
- growth (UACC-257 melanoma): 96.2%
- growth (SNB-19 CNS): 102%
- growth (SK-MEL-5 melanoma): 102%
- growth (LOX IMVI melanoma): 79.6%
- growth (ACHN renal): 97.9%
- growth (HL-60(TB) leukemia): 99.9%
- growth (CCRF-CEM leukemia): 102%
- growth (MOLT-4 leukemia): 107%
- growth (OVCAR-8 ovarian): 101%
- growth (IGROV1 ovarian): 99.7%
- growth (OVCAR-3 ovarian): 94.5%
- growth (NCI/ADR-RES ovarian): 104%
- growth (T-47D breast): 72.2%
- growth (HCC-2998 colon): 107%
